Screen size: about 48,000 compounds; about 13,000 (27%) showed an effect of 50% or more. The list shows a part of the results.
Test system: Wolbachia pipientis
Test: Anti-Wolbachia Cell-Based Screen
Type: functional
Set-up: scale not given: in the data most compounds retested in dose-response had high values
Conditions: 5 µM

`COc1ccc(Cl)cc1NCC(=O)N(Cc1ccncc1)C1CC1` was tested. Which “Percent Effect” value did it give?
The value was 10.17%.

For `Cc1nc(C(=O)N2CCCC2c2cncc(CN3CCCC3)n2)co1` (stereo unspecified), which “Percent Effect” value is on record?
The value was 62.39%.

`NC(=O)c1cccc(CC2CCN(C(=O)CCCN3CCOCC3)C2)c1` (stereo unspecified) was tested. Which “Percent Effect” value did it give?
Its value is -2.023%.

How did the “Percent Effect” value turn out when `COCC(=O)N1CCO[C@]2(CCC[C@H]2COC)C1` was run?
Its value is 106.8%.

For `CSCC(=O)N1CCC(Oc2cccc(C)c2)CC1`, which “Percent Effect” value is on record?
The value was 1.414%.

For `CC(C)c1nc2c(n1C)CCN(Cc1nc(-c3ccsc3)no1)C2`, which “Percent Effect” value is on record?
Its value is 5.269%.

With `COc1ccc(NC(=O)Cn2nc(C)c(C)cc2=O)c(OC)c1` as the molecule, how does the “Percent Effect” value read?
Its value is -17.24%.

How did the “Percent Effect” value turn out when `CC(=O)N1CCC(c2cnc(NC3CCOCC3)cn2)CC1` was run?
Its value is 89.11%.

How did the “Percent Effect” value turn out when `CCN1CCc2onc(CNc3ncccn3)c2C1` was run?
Its value is 1.38%.

For `CCn1c(CN(C)C)nnc1C1CCN(Cc2cccc(C#N)c2)CC1`, which “Percent Effect” value is on record?
Its value is -18.18%.

With `Cc1nc2ccccc2n1Cc1cc(C(=O)N(C)C2CCOCC2)no1` as the molecule, how does the “Percent Effect” value read?
The value was 169.5%.

`CC(NC(=O)CN1C=Nc2ccccc2S1(=O)=O)C1CC1` (stereo unspecified) was tested. Which “Percent Effect” value did it give?
The value was 22.51%.

With `CCN(CC)Cc1ccc(CNC(=O)C(C)(C)n2cc(Br)cn2)cc1` as the molecule, how does the “Percent Effect” value read?
Its value is 25.74%.

How did the “Percent Effect” value turn out when `O=C(NCCN1CCCC1)c1ccc2c(-c3nccs3)noc2c1` was run?
Its value is 3.961%.

`CCOCc1ncn2c1CN(S(=O)(=O)c1ccc(OC)cc1)CC2` was tested. Which “Percent Effect” value did it give?
Its value is 3.877%.

How did the “Percent Effect” value turn out when `Cc1ccc(C(=O)NCCNC(=O)c2cncnc2C(C)C)cc1F` was run?
The value was 15.15%.

For `O=C(c1ccn(-c2cccc(F)c2)n1)N1CCCC(n2cccn2)C1` (stereo unspecified), which “Percent Effect” value is on record?
Its value is 0.279%.

With `Cc1ccc(-n2ccnc2)c(C(=O)NCCOCC2CCCO2)c1` (stereo unspecified) as the molecule, how does the “Percent Effect” value read?
The value was 2.009%.

`Cc1cc(C(=O)NCC2SCCc3ccccc32)no1` (stereo unspecified) was tested. Which “Percent Effect” value did it give?
Its value is 0.5755%.

With `CN1N=C(C(=O)Nc2cc(F)ccc2OCC2CCCO2)CCC1=O` (stereo unspecified) as the molecule, how does the “Percent Effect” value read?
The value was 0.7919%.

With `CCC(CO)N(Cc1ccsc1)Cc1c(C)nn(C)c1Cl` (stereo unspecified) as the molecule, how does the “Percent Effect” value read?
The value was 83.51%.

How did the “Percent Effect” value turn out when `CN(C)C(=O)Cc1ccc(NC(=O)NC2CC2)cc1` was run?
The value was -3.674%.

How did the “Percent Effect” value turn out when `CN(CCc1ccccc1)c1cnn(Cc2ccccn2)c(=O)c1` was run?
The value was 5.151%.

How did the “Percent Effect” value turn out when `COCc1nn(C)c2c1CN(Cc1cnn(C)c1)CC2.O=C(O)C(F)(F)F` was run?
The value was -20.95%.

Which “Percent Effect” value does the source give for `CCOC(=O)C1CC2(CCCC2)N2CCC(=O)N12` (stereo unspecified) here?
The value was 94.86%.

With `Cc1ccc(C)c2c(O)cc(CNCCNC(=O)C(C)C)nc12` as the molecule, how does the “Percent Effect” value read?
The value was -21.09%.

How did the “Percent Effect” value turn out when `CCc1csc(CCNC(=O)CC2CCN(C(C)C)CC2)n1` was run?
Its value is 8.427%.

For `CC(C)N1CC2(CCCN(c3ncc(Cl)cc3F)C2)CCC1=O` (stereo unspecified), which “Percent Effect” value is on record?
Its value is -5.351%.

`COc1cc(-c2cnnc(NCCCOC(C)C)n2)cc(OC)c1OC` was tested. Which “Percent Effect” value did it give?
Its value is 29.72%.

Which “Percent Effect” value does the source give for `Cc1cccc(C2CCCN(S(=O)(=O)c3cccnc3)C2)n1` (stereo unspecified) here?
The value was 131.9%.

For `N#Cc1ccc(CNC(=O)NC2CCCN(c3ncccn3)C2)cc1` (stereo unspecified), which “Percent Effect” value is on record?
Its value is 10.08%.

For `c1ccn2c(C3CCCN3Cc3nc(C4CC4)no3)nnc2c1` (stereo unspecified), which “Percent Effect” value is on record?
Its value is 89.02%.

For `Cc1csc(CNc2cnn(CC(F)(F)F)c2)n1`, which “Percent Effect” value is on record?
The value was 0.5328%.

How did the “Percent Effect” value turn out when `CC(=O)N1N=C(c2cccs2)OC1C(=O)Nc1ccc(C(C)C)cc1` (stereo unspecified) was run?
Its value is 90.69%.

Which “Percent Effect” value does the source give for `O=C([C@@H]1CCCO1)N1CCOCC2(CCN(Cc3cccnc3)C2)C1` (stereo partly specified) here?
Its value is 95.11%.

How did the “Percent Effect” value turn out when `Cc1nc(CN2CCCN(C(=O)c3ccccn3)CC2)oc1C` was run?
Its value is 3.458%.

How did the “Percent Effect” value turn out when `Cc1cc(N(Cc2cccs2)C2CC2)n2nc(C(F)(F)F)nc2n1` was run?
The value was 103%.

Which “Percent Effect” value does the source give for `CN(Cc1cnccn1)CC1CCOc2ccccc2C1` (stereo unspecified) here?
Its value is 5.577%.

Which “Percent Effect” value does the source give for `CN1CCN(S(=O)(=O)c2cccc(C#N)c2)c2ccc(F)cc21` here?
The value was 4.028%.

How did the “Percent Effect” value turn out when `CCN(CC)CCNC(=O)C(C)OCC(F)(F)F` (stereo unspecified) was run?
The value was -16.45%.

With `COc1ccc(C(C(=O)O)N2CCN(C3CCCC3)CC2)cc1OC` (stereo unspecified) as the molecule, how does the “Percent Effect” value read?
The value was 20.13%.

Which “Percent Effect” value does the source give for `COc1cc(-c2n[nH]c(CN)n2)cc(OC)c1OC` here?
Its value is 105.2%.

For `O=C(NCc1cccnc1)N[C@H]1CC[C@@]2(CCC(=O)N2CC2CC2)CC1.O=C(O)C(F)(F)F`, which “Percent Effect” value is on record?
Its value is 109.8%.

Which “Percent Effect” value does the source give for `COc1cc(N(C)Cc2cc(C(C)(C)C)n[nH]2)ncn1` here?
The value was -14.87%.

With `Cc1ccc(C(=O)NCCNCC2CNc3ccnn3C2)cc1` (stereo unspecified) as the molecule, how does the “Percent Effect” value read?
The value was -8.644%.

How did the “Percent Effect” value turn out when `COc1ncccc1NC(=O)N1CCC(CNC(C)=O)CC1` was run?
Its value is 2.478%.

Which “Percent Effect” value does the source give for `COc1ccc(NC(=O)Cn2nc(C)c(C)cc2=O)cc1OC` here?
The value was -16.79%.

`CC(C)(O)CN1CCN(C(=O)COC2CCCCC2)CC1` was tested. Which “Percent Effect” value did it give?
Its value is -14.17%.

How did the “Percent Effect” value turn out when `Cc1cc(C)c(S(=O)(=O)Nc2c(C)nc(N3CCCC3)nc2C)cc1C` was run?
Its value is 12.58%.

Which “Percent Effect” value does the source give for `O=C(c1sccc1C1CC1)N1CCCN(Cc2cscn2)CC1` here?
Its value is 113.8%.

How did the “Percent Effect” value turn out when `N#Cc1ccc(OC2CCN(CC(=O)NCC3CCCO3)CC2)cc1` (stereo unspecified) was run?
Its value is 1.578%.

Reference: ChEMBL document CHEMBL3988442, “University of Dundee, Small-Polar-MMV Screening Library” (2021)
